Measured values published in PubChem BioAssay AID588689 (Southern Research Specialized Biocontainment Screening …, 2011).
Out of some 340,000 compounds screened, about 1,000 (0.29%) were called active. Cut-off read from the data, not from the text of the source: inconclusive = inhibition above about 29% without an active follow-up result; inactive = below that. Only a sample is shown. Entries with a potency or affinity are not part of this list.

Target: Genome polyprotein (Dengue virus type 2 (strain 16681-PDK53)) (UniProt P29991)
Test: Dengue-2 NS5 methyltransferase inhibitors, primary screen, biochemical, confirmation dose response (AID 588689)
Settings: Dengue-2 NS5 methyltransferase capping enzyme assay, at 25 µM, stronger effect = higher value

| SMILES | inhibition | inhibition (measured here: pilot screen replicate inhibition) |
| --- | --- | --- |
| CC(Oc1ccccc1)C(=O)N=C1SC2CS(=O)(=O)CC2N1Cc1ccccc1 (configuration not stated) | 0% (inactive) | – |
| Cc1nc(-c2ccccc2)sc1C(=O)Nc1ccccc1F | 0% (inactive) | – |
| CCOC(=O)N1CCN(C(=O)c2cn(CC)c3ccc(S(=O)(=O)N(C)C4CCCCC4)cc3c2=O)CC1 | 2.95% (inactive) | – |
| O=C(NO)C1CC2C=CC1C2 (configuration not stated) | -6.15% (inactive) | – |
| CCn1ccc2c(OCC(=O)NCCc3ccc(OC)c(OC)c3)cccc2c1=O | -3.6% (inactive) | – |
| CC(=C\c1ccccc1)/C=C1/SC(=S)N(CCC(=O)O)C1=O | 11.1% (inactive) | – |
| CC(=C\c1ccccc1)/C=C1/SC(=S)N(CCCC(=O)O)C1=O | 19% (inactive) | – |
| CCOc1ccccc1C=C1SC(=S)N(CC)C1=O | 6.98% (inactive) | – |
| CN1C(=O)S/C(=C/c2ccccc2OCc2ccc(C(=O)O)cc2)C1=O | 5.16% (inactive) | – |
| O=C(Nc1cccc(C(=O)O)c1)/C(=C\c1ccccc1)NC(=O)c1ccccc1Cl | -2.05% (inactive) | – |
| O=C1CCc2cc(S(=O)(=O)NCCc3ccc(Cl)cc3)cc3c2N1CC3 | 3.62% (inactive) | – |
| O=S(=O)(c1cccc2cccc(Cl)c12)N1CCCC1 | -4.68% (inactive) | – |
| O=C(CCC1CCCN(C(=O)CCC(F)(F)F)C1)NCc1ccc(F)c(F)c1 (configuration not stated) | -0.74% (inactive) | – |
| O=C(COC(=O)c1ccco1)NCc1ccccc1Cl | 3.03% (inactive) | – |
| Nc1ccc(S(=O)(=O)c2ccc(N)cc2)cc1 | 1.49% (inactive) | – |
| Nc1ccc(S(=O)(=O)c2cccc(N)c2)cc1 | -5.56% (inactive) | – |
| COCCn1c(C)cc(C(=O)CSc2n[nH]c(N)n2)c1C | -0.41% (inactive) | – |
| O=C1c2c([N+](=O)[O-])cc([N+](=O)[O-])cc2S(=O)N1Cc1ccccc1 (configuration not stated) | 10.1% (inactive) | – |
| O=c1c2c([N+](=O)[O-])cc([N+](=O)[O-])cc2sn1Cc1ccccc1 | 18.3% (inactive) | – |

| SMILES | inhibition | inhibition (measured here: pilot screen replicate inhibition) |
| --- | --- | --- |
| COC(=O)c1ccc(NC(=O)CCCCCn2nnc3ccccc3c2=O)cc1 | -0.65% (inactive) | – |
| O=C1CN(C(=O)N[C@@H](Cc2ccccc2)C(=O)N[C@H](Cc2ccccc2)C(=O)O)c2ccccc2N1 | -2.17% (inactive) | – |
| COc1cc(OC)cc(N(C(=O)C2COc3ccccc3O2)C(C(=O)NC2CCCCC2)c2ccc(O)cc2)c1 (configuration not stated) | -5.19% (inactive) | – |
| COc1ccccc1NC(=O)Nc1ccccc1C(N)=O | -5.31% (inactive) | – |
| NC(=O)N/N=C/c1ccc(-c2ccc(S(=O)(=O)Nc3ncccn3)cc2)o1 | -2.88% (inactive) | – |
| CCOc1ccc(C(=O)N/N=C/c2ccc(-c3ccc(S(=O)(=O)Nc4ncccn4)cc3)o2)cc1 | 0.82% (inactive) | – |
| CCOC(=O)CC(=O)CSc1ccc2nnc(-c3ccc(F)cc3)n2n1 | 0.81% (inactive) | – |
| CC(C)CCN1CN(S(=O)(=O)c2cccs2)c2nc3ccccc3nc21 | -2.77% (inactive) | – |
| COc1cc(NC(=S)NN2CCN(C)CC2)cc(OC)c1 | -3.9% (inactive) | – |
| N#C/C(=C\C=C\c1ccccc1[N+](=O)[O-])c1nc(-c2ccc3c(c2)OCO3)cs1 | -0.69% (inactive) | – |
| COc1ccc(-c2cc(C(F)(F)F)n3nc(C(=O)NCc4ccco4)cc3n2)cc1 | -2.82% (inactive) | – |
| CCc1ccc(N2C(=O)c3sc4nnc(C)c(=O)n4c3C2=O)cc1 | -0.68% (inactive) | 5.46% |
| Cc1ccc(N2C(=O)c3sc4nnc(C)c(=O)n4c3C2=O)cc1 | 0% (inactive) | – |
| Cc1ccc(S(=O)(=O)N2CCCCC2)cc1NC(=O)c1ccco1 | -2.75% (inactive) | – |
| Cc1ccc(C)c(OCc2cc(C(=O)NC(C)c3cnn(C)c3)no2)c1 (configuration not stated) | -5% (inactive) | – |
| CCOC(=O)N1CCC(Nc2c(-c3ccc(C)c(C)c3)c(=O)c2=O)CC1 | -8.18% (inactive) | – |
| COc1ccc(S(=O)(=O)Nc2cccc3c2O[C@H](CN(C)C(=O)Nc2ccc(C(F)(F)F)cc2)[C@@H](C)CN([C@H](C)CO)C3=O)cc1 | -2.11% (inactive) | – |
| O=C(CN1C(=O)S/C(=C\c2cccs2)C1=O)Nc1ccc(O)cc1C(=O)O | 14.3% (inactive) | – |
| O=C(CCN1C(=O)/C(=C/c2ccco2)SC1=S)Nc1ccc(C(=O)O)c(O)c1 | 48.7% (inactive) | – |

| SMILES | inhibition | inhibition (measured here: pilot screen replicate inhibition) |
| --- | --- | --- |
| O=C(CN1C(=O)S/C(=C\c2cccs2)C1=O)Nc1ccc(O)c(C(=O)O)c1 | 8.14% (inactive) | – |
| O=C(CN1C(=O)S/C(=C\c2cccs2)C1=O)Nc1ccc(C(=O)O)c(O)c1 | 15% (inactive) | – |
| O=C(CCCN1C(=O)/C(=C\c2ccccc2)SC1=S)Nc1ccc(O)cc1C(=O)O | 20.6% (inactive) | – |
| Cc1ccc(/C=C2\SC(=S)N(CCC(=O)NNC(=O)c3ccc(O)cc3)C2=O)cc1 | -0.88% (inactive) | – |
| O=C(CCCN1C(=O)/C(=C\c2cccs2)SC1=S)Nc1ccc(O)cc1C(=O)O | -9.83% (inactive) | – |
| O=C(CN1C(=O)/C(=C/c2ccco2)SC1=S)Nc1ccc(C(=O)O)c(O)c1 | 36.5% (inactive) | – |
| CC(C)(CNC(=O)c1ccccc1F)CNC(=O)c1ccccc1F | 3.07% (inactive) | – |
| CC(C)OC(=O)N(C)C[C@H]1OCc2cnnn2CCCC(=O)N([C@H](C)CO)C[C@H]1C | -3.41% (inactive) | – |
| COc1ccc(C2=NS(=O)(=O)N(C)C(C(=O)NC3CCCCC3)=C2)cc1OC | -5.5% (inactive) | – |
| O=S(=O)(CCc1nc2ccccc2o1)c1ccc2ccccc2c1 | -2.77% (inactive) | – |
| CC(Sc1nnc(COc2ccc(Cl)cc2)n1Cc1ccccc1)C(=O)O (configuration not stated) | 0.73% (inactive) | – |
| CCN(CC)C(=O)C1=C(C)N(CCC2=CCCCC2)C(=O)C(CC(=O)NCC2CCCCC2)C1 (configuration not stated) | -0.57% (inactive) | – |
| O=[N+]([O-])c1cc(C(F)(F)F)cc([N+](=O)[O-])c1NN=C1CCCCC1 | -139% (inactive) | – |
| CC1(C)CC(=O)C=C(NCc2ccc(C(=O)O)cc2)C1 | -7.73% (inactive) | – |
| COc1ccc(CN2C(=O)C(C)Nc3ncnc(N4CCOCC4)c32)cc1 (configuration not stated) | -5.79% (inactive) | – |
| COc1ccc(S(=O)(=O)N(CCCN2CCOCC2)Cc2cccc3ccccc23)cc1 | 1.67% (inactive) | – |
| CCN(CC)c1ccc(C(=C2C=CC(=[N+](CC)CC)C=C2)c2ccc(S(=O)(=O)O)cc2S(=O)(=O)[O-])cc1 | 1.48% (inactive) | – |
| CCN(CC)c1ccc(C(=C2C=CC(=[N+](CC)CC)C=C2)c2ccc(N(CC)CC)cc2)cc1 | 17% (inactive) | – |
